PubChem BioAssay AID504847 (National Center for Advancing Translational Sciences (NCATS), 2011)
Hit rate of the full screen: of about 400,000 compounds, about 3,700 (0.93%) were called active. Not shown: some 3% with an inconclusive outcome. The sample as a whole holds a higher share of actives than the screen did. A number with no mark means an inactive call. The call rests on the fitted dose curve; in most records, active means well fitted inhibition curve with a large enough effect; inconclusive means small, poorly fitted or top-dose-only effect, or another doubt; inactive means no such curve, though single readings can be large or run the other way.

molecular target: Vitamin D3 receptor (Homo sapiens) (UniProt P11473); assay: Inhibitors of the vitamin D receptor (VDR): qHTS; details: VDR-SRC2-3 peptide fluorescence polarization, 2 h; max response, negative = inhibition: hits give low values
Sequence (P11473 whole entry, looked up): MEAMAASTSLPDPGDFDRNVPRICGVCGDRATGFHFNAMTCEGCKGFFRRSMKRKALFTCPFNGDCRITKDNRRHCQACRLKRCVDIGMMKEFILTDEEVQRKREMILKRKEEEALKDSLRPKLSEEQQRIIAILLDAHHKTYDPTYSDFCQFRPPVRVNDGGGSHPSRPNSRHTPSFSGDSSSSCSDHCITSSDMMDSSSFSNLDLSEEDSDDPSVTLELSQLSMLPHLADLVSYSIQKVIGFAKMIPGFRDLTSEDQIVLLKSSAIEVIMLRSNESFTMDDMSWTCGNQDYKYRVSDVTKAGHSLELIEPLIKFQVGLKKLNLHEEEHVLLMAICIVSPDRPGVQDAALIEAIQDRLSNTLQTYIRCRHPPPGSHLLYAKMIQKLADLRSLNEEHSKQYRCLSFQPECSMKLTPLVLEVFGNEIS
Method in brief: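 Measured by FP: displacement of SRC2-3 coactivator peptide from VDR by library compounds, following a two-hour ambient incubation.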
On the % scale 0 is the no-effect control and ±100 the full control effect; potency means the concentration at half of the fitted maximal effect.

Compound | max response, negative = inhibition [%] | Potency
CCOC(=O)NNc1cc(C(F)(F)F)ccn1 | -1.56 | 
Cc1cc(NC(=O)CSc2ncc(C(=O)Nc3ccc(Cl)cc3)c(=O)n2C)no1 | 4.19 | 
H-EHIPA-OH | 2.51 | 
CCOC(=O)N1CCN(C(c2cccnc2)c2ccc3cccnc3c2O)CC1 (stereo not drawn) |  | 39.8 µM (active)
CCn1c(SC)nc(O)c(C(c2ccc(OC)c(O)c2)c2c(O)nc(SC)n(CC)c2=O)c1=O |  | 35.5 µM (active)
COc1ccc2c(c1)C(=C(C#N)C#N)C(=O)N2CCc1ccccc1 |  | 50.1 µM (active)
COc1ccccc1-c1cc(C(F)(F)F)nc(S(=O)(=O)CCCC(=O)Nc2ccc(F)cc2F)n1 |  | 56.2 µM (active)
CCN(CCCNC(=O)c1ccc2c(c1)NC(=O)CN2C)c1cccc(C)c1 |  | 79.4 µM (active)
O=C(c1ccco1)N(Cc1cccs1)c1ccc(O)cc1 | -6.28 | 
COc1cc(NC(=O)CSc2nc3nc(C)c(Cc4ccc(C)cc4)c(C)n3n2)cc(OC)c1OC | 12.5 | 
COC(=O)c1cccc(NC(=O)c2cccc(N3C(=O)CCC3=O)c2)c1 | -2.51 | 
CCOc1ccc(-c2cc3nc(C4CCN(C(=O)OC(C)(C)C)CC4)c(C(=O)Nc4ccc(C(=O)OC)cc4)cn3n2)cc1 | -12.8 | 
Cc1ccc(-c2nnc3c4ccccc4c(C)nn23)cc1NC(=O)c1cccc(Br)c1 | -6.72 | 
Cc1cc(C(=O)CCl)c(C)n1CC1COc2ccccc2O1 (stereo not drawn) |  | 89.1 µM (active)
O=C(c1ccc2c(=O)n(Cc3ccco3)c(=S)[nH]c2c1)N1CCCC1 | -15.6 | 
CCN1C(=O)c2ccccc2S(=O)c2ccc(C(=O)NCc3ccc(F)cc3)cc21 (stereo not drawn) | -17 | 
CC(C)(C)c1ccc(S(=O)(=O)N2CCN(C(=O)c3cc(-c4ccc(Br)cc4)n[nH]3)CC2)cc1 | 0.49 | 
CC(=O)N1CCN(C(=O)c2cc(-c3ccc(C)o3)nc3ccccc23)CC1 | -3.82 | 
COc1ccc(NC(=O)c2sc3nc[nH]c(=O)c3c2C)cc1 | 6.76 | 
CN1CCN2c3ccccc3Cc3ccccc3[C@@H]2C1 | -7.22 | 

Compound | max response, negative = inhibition [%] | Potency
COc1cc(C(=S)NCc2ccccc2)cc(Br)c1O |  | 50.1 µM (active)
CCOC(=O)c1ccc(N2C(=O)c3n[nH]c(-c4ccco4)c3C2c2ccc(O)cc2)cc1 (stereo not drawn) | -8.24 | 
COc1ccc(N=C2C=CC(=O)O2)cc1 |  | 79.4 µM (active)
COc1cccc(-c2nc(Nc3ccncc3)c3ccccc3n2)c1 | 16.5 | 
O=C(NCCCO)C(=O)Nc1c2c(nn1-c1ccccc1)CSC2 | 5.32 | 
Cc1cccc(OCCCC(=O)Nc2sc3c(c2C(N)=O)CCC(C)C3)c1 (stereo not drawn) | 0.722 | 
Cc1ccc(Sc2cc(C(=O)c3ccccc3C(=O)O)ccc2[N+](=O)[O-])cc1 | -16.9 | 
O=C(c1ccc(CSc2ccccc2)cc1)N1CCCCCC1 | -7.06 | 
COc1ccc(CCn2cc3c(c2-c2ccc(Br)cc2)c(=O)n(C)c(=O)n3C)cc1OC | -7.8 | 
O=Cc1cn(-c2ccccc2)nc1-c1ccccn1 | 0.792 | 
N#Cc1ccccc1Cn1cnc2nc3c(cc2c1=O)CCCC3 | -2.58 | 
CCn1c(CNC(=O)c2ccc(OC)c(OC)c2)nnc1SCC(=O)Nc1ccccc1 | 2.26 | 
COCCOC(=O)c1sc(=S)n(CCOC)c1N | -9.87 | 
O=C(Nc1ccccc1Cl)N1CCC(CN2CCCCC2)CC1 | 4.52 | 
CC(=O)N(C1=C(Cl)C(=O)c2ccccc2C1=O)c1ccc(C(=O)O)cc1 |  | 7.08 µM (active)
Cc1nc2ccn(Cc3cccnc3)c(=O)c2cc1C(=O)N1CCN(c2ccccc2F)CC1 | -2.65 | 
Cc1ccc(C)c(N2CCN(C(c3ccccc3)c3nnc(-c4ccccc4)o3)CC2)c1 (stereo not drawn) | 0 | 
O=C(O)c1ccccc1/C=N/Nc1ccc(S(=O)(=O)Nc2ccc(Cl)cc2)cc1[N+](=O)[O-] | -16.1 | 
CC(C)c1ccc(S(=O)(=O)Nc2ccc(O)c(Sc3nc4ccccc4s3)c2)cc1 | -4.7 | 
CCCN(CCC)CCCNC(=O)Cn1cc2c(n1)-c1c(oc(C(=O)N3CCCC3)c1C)CC2 | 4.81 | 

Compound | max response, negative = inhibition [%] | Potency
COc1ccc(-n2ccnc(NCCc3ccc(Cl)cc3)c2=O)cc1OC | 6.6 | 
Cc1cccc(-n2ccnc2SCC(=O)Nc2cccc3ccccc23)c1C | 21 | 
COc1cc(/C=C2/C(=O)ON=C2C)ccc1OCc1cccc(F)c1 |  | 25.1 µM (active)
Cc1cccc(CS(=O)(=O)c2ncc(Cl)c(C(=O)Nc3ccc(F)cc3)n2)c1 |  | 50.1 µM (active)
CN(Cc1ccccc1)C(=O)c1cc2c(=O)n(C)c3ccccc3c2s1 | -5.87 | 
COc1ccc(Cc2nc3ccc(C(=O)NCc4ccc(OC)cc4OC)cc3o2)cc1 | 0.0782 | 
CNS(=O)(=O)c1cccc(C(=O)NCC2CCCCC2)c1 | 12.7 | 
CCOc1cccc(CC(=O)N2CCc3c([nH]c4ccccc34)C2c2ccc(F)cc2)c1OCC (stereo not drawn) | 6.55 | 
Cn1c(=O)[nH]c(=O)c2c1nc(NCCc1ccccc1)n2Cc1ccc(F)cc1 | -22.7 | 
O=C(CCCn1c(=O)c2cccn2c2cccnc21)NCc1ccc(F)cc1 | 8.91 | 
Cc1ccc(CS(=O)(=O)c2ncc(Cl)c(C(=O)Nc3nnc(C)s3)n2)cc1 |  | 25.1 µM (active)
Cc1ccc(-c2nc(SCc3ccc(Br)cc3)n3[nH]c(=O)cc3n2)cc1 | 16.1 | 
Cc1ccc(N2CC(c3nnc(Cc4ccccc4Cl)o3)CC2=O)cc1 (stereo not drawn) | 0.444 | 
Cc1ccccc1CCNC(=O)C1CCN(c2nc3ccccc3nc2C(F)(F)F)CC1 | 5.88 | 
CCC1CCCCN1Cc1c(O)ccc2c(=O)c(Oc3ccccc3Cl)c(C(F)(F)F)oc12 (stereo not drawn) | -11.4 | 
Cc1ccc(CNC(=O)CCc2c(C)nc3nc(CNC(=O)OC(C)(C)C)nn3c2C)cc1 | 6.84 | 
O=C(O)CSc1ccc(S(=O)(=O)N2CCCC2)cn1 | 10.8 | 
COc1ccc(Cl)cc1NC(=O)C(C)Sc1nc2c(c(=O)[nH]1)CCCC2 (stereo not drawn) | 5.96 | 
